Experimental data reported in PubChem BioAssay (NCI).
The panel holds about 83,000 compounds, 20% with a hit somewhere; the sample as a whole holds those more often.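 96-well plates, one dose, 48 hours. Percent growth reported; active if below 10.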 A number with no mark means an inactive call. Activity calls are given as the source filed them.

Legend:
Assay in all cases: NCI-60 one-dose screen, 48 h (100 = growth as untreated, 0 = no growth, -100 = all killed)
Settings in all cases: 10 µM
SK-MEL-2 melanoma = tested on: SK-MEL-2 melanoma
EKVX NSCLC = tested on: EKVX NSCLC
SN12C renal = tested on: SN12C renal
UO-31 renal = tested on: UO-31 renal
TK-10 renal = tested on: TK-10 renal
ACHN renal = tested on: ACHN renal
CAKI-1 renal = tested on: CAKI-1 renal
A498 renal = tested on: A498 renal
CCRF-CEM leukemia = tested on: CCRF-CEM leukemia
MOLT-4 leukemia = tested on: MOLT-4 leukemia
SR leukemia = tested on: SR leukemia
OVCAR-8 ovarian = tested on: OVCAR-8 ovarian
OVCAR-5 ovarian = tested on: OVCAR-5 ovarian
OVCAR-4 ovarian = tested on: OVCAR-4 ovarian
SK-OV-3 ovarian = tested on: SK-OV-3 ovarian
IGROV1 ovarian = tested on: IGROV1 ovarian
OVCAR-3 ovarian = tested on: OVCAR-3 ovarian
HS 578T breast = tested on: HS 578T breast
NCI/ADR-RES ovarian = tested on: NCI/ADR-RES ovarian
RPMI-8226 leukemia = tested on: RPMI-8226 leukemia

Structure (SMILES) | growth (SK-MEL-2 melanoma) | growth (EKVX NSCLC) | growth (SN12C renal) | growth (UO-31 renal) | growth (TK-10 renal) | growth (ACHN renal) | growth (CAKI-1 renal) | growth (A498 renal) | growth (CCRF-CEM leukemia) | growth (MOLT-4 leukemia) | growth (SR leukemia) | growth (OVCAR-8 ovarian) | growth (OVCAR-5 ovarian) | growth (OVCAR-4 ovarian) | growth (SK-OV-3 ovarian) | growth (IGROV1 ovarian) | growth (OVCAR-3 ovarian) | growth (HS 578T breast) | growth (NCI/ADR-RES ovarian) | growth (RPMI-8226 leukemia)
CC1(c2ccccc2)NC(=O)N(CC(=O)Nc2ccc(C(=O)/C=C/c3ccccc3)cc2)C1=O (centres undefined) | 75.3% | 58.2% | 68.7% | 52.9% | 92.1% | 60.3% | 61.9% | 104% | 35.7% | 22.9% | 14.4% | 65.1% | 89.2% | 60.9% | 121% | 61.7% | 37.7% | 71.5% | 87.5% | –
CCOc1ccc(/C=N/NC(=O)Cn2nc(Cc3ccccc3)c3onc(C)c3c2=O)cc1 | 3.12% (active) | 23.9% | 8.3% (active) | -2.49% (active) | 25.6% | 6.42% (active) | 12% | -6.43% (active) | 86.6% | 79.6% | 78.1% | – | – | 10.6% | -5.84% (active) | 38.5% | 14.7% | -12.7% (active) | – | 76.2%
COc1cc2c3c(n(CCCNC(C)C)c(=O)c2cc1OC)-c1nc2c(cc1C3=O)OCO2 | 128% | 87.6% | -88.9% (active) | -97% (active) | 97.2% | 4.04% (active) | 13.7% | 81.9% | 5.05% (active) | -1.94% (active) | – | -58% (active) | -93.2% (active) | 49.8% | 26.5% | 40.8% | -97.4% (active) | 88.8% | -72% (active) | -26.2% (active)
O=C1Nc2cc(-c3ccc(NC(=O)c4cccs4)cc3)ccc2/C1=C/c1ccc[nH]1 | 83.5% | 55.2% | 65.3% | 82.1% | 112% | 82% | 89.7% | 151% | 41.8% | 37.4% | – | 63.4% | 89.7% | 50.4% | 108% | 97.8% | 69.6% | 73.3% | – | 52.4%
C=C(c1ccc(OC)c(N)c1)c1cc(C)nc2ccccc12 | -23.7% (active) | 21.5% | 6.5% (active) | 21.4% | 78.1% | 24.5% | 27.1% | 118% | 5.19% (active) | 12.5% | – | 8.32% (active) | 26.3% | 57.8% | 21.7% | 17.1% | -4.17% (active) | 38.9% | -29% (active) | 10.9%
O=C(Nc1cccc(C(F)(F)F)c1)c1cncc(C#Cc2cnc3cccnn23)c1 | 61.1% | 54.7% | 35.5% | 30.4% | 97.8% | 55.2% | 71.8% | 171% | 16.5% | 24.3% | 9.35% (active) | 41% | 56.3% | 64.9% | 83.6% | 41.6% | 43.7% | 45.7% | 16.6% | –
CC(C)(C)Nc1nc2cc(Cl)c(Cl)cc2nc1S(C)(=O)=O | 37.2% | 58.1% | 20.1% | 90% | 99.8% | 56.3% | 53.2% | 142% | -17.9% (active) | -3.12% (active) | – | 41.3% | 79.3% | -6.34% (active) | 72.8% | 45.2% | -80.3% (active) | 56.8% | 7.99% (active) | 42.3%
Cc1ccc([N+](=O)[O-])c(C(=O)Nc2ccc(-c3ccc4c(c3)NC(=O)/C4=C\c3ccc[nH]3)cc2)c1 | 75.5% | 25.7% | 60.1% | 76.6% | 105% | 66.4% | 69.4% | 134% | 22.1% | 14.1% | – | 25.6% | 55% | 34.3% | 109% | 53.9% | 41.3% | 67.2% | 38% | 31.4%
